Measured values from PubChem BioAssay (NCI).
Compounds without any hit were thinned out: in the full panel of roughly 83,000, 20% have a hit.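 How to read the values: 0–100, growth inhibition (40 = 60% inhibited); 0, no net growth; -100 to 0, cell death (-40 = 40% of starting cells died; -100 = all dead).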 A number with no mark means an inactive call. Activity calls are given as the source filed them. The calls were made as follows: active = growth percent below 10; inactive = the rest.

system: MDA-MB-435 melanoma; assay: NCI-60 one-dose screen, 48 h (100 = growth as untreated, 0 = no growth, -100 = all killed); details: 10 µM unless noted

| SMILES | growth |
| --- | --- |
| COc1ccc(-c2nc3cccc(O)c3c(=O)n2Cc2ccccc2)cc1COc1ccc(NC(C)=O)cc1 | 59.7% [3 µM] |
| O=C(CN1CCN(c2cc(=O)n(-c3ccccc3)c3ccccc23)CC1)Nc1nc(-c2ccc(Cl)cc2)cs1 | 49.8% |
| Cc1c(Cl)cccc1S(=O)(=O)Nc1ccc2c(c1)C(=O)N(C1CCC(=O)NC1=O)C2=O (stereo not given) | 96.2% |
| C#CC(=O)N(c1ccc(OC)cc1OC)C(C(=O)NCC(=O)OCC)c1cccs1 (stereo not given) | 95.5% |
| COc1ccccc1N1CCN(C2=CC(=O)C(C)=C(C)C2=O)CC1 | 106% |
| COc1cc(/C=C2\C(=O)Nc3ccccc32)ccc1OCc1ccc(Cl)cc1 | 106% |
| Nc1ncc(-c2ccc3ncnc(N4CCc5cc(F)c(F)cc54)c3c2)cn1 | 30.2% |
| COc1ccc(-c2nc(C(Cl)Cl)nc3cc(-c4ccccc4)nn23)cc1 | -30.3% (active) |
| Cc1cc(-c2ccc(Cl)cc2)n(Cc2nnc(SCC(=O)Nc3ccc(S(N)(=O)=O)cc3)n2-c2ccc([N+](=O)[O-])cc2)n1 | 87.4% |
| CN1c2ccccc2Sc2cc(C=C(C#N)C#N)ccc21 | 103% |
| CC(C)(C)c1ccc(-c2nnc(-c3nc4ccccc4nc3Cl)o2)cc1 | 69% |
| O=C(Cn1cc[n+](CC(=O)c2ccc(-c3ccccc3)cc2)c1)Nc1cccc2cccnc12 | 79.3% |
| N#Cc1cccc(/C(N)=N/C(N)=N/c2nc3ccccc3s2)c1 | -39% (active) |
| COc1ccccc1-n1cc(C#N)c(N)c1C(=O)c1ccc(Cl)cc1 | -16.7% (active) |
| N=c1c2cc(-c3ccccc3)oc2ncn1/N=C/c1ccc(Br)cc1 | 61.6% |
| CC1(COc2ccc3ncc(C#Cc4cncc(C(=O)Nc5cccc(C(F)(F)F)c5)c4)n3n2)COC1 | 89.2% |
| Cc1cc(C(NC(=O)CCCCCNc2cccc3c2C(=O)N(C2CCC(=O)NC2=O)C3=O)c2ccc3c(c2)OC(F)(F)O3)c(O)c2ncccc12 (stereo not given) | 27.8% |
| N#Cc1c(NC(=O)c2cccc(C(F)(F)F)c2F)sc2c1CCC(=O)C2 | -30.5% (active) |
| O=C(CN1CCN(c2cc(=O)n(-c3ccccc3)c3ccccc23)CC1)Nc1nc(-c2ccccc2)cs1 | 73.4% |
| CN(C)CCCOc1ccc2c(c1)CN(C(=O)c1cc(C(=O)N3Cc4cccc(F)c4C3)ccc1O)C2 | 103% |
| O=C(CSc1nnc(-c2ccc(Cl)cc2)n1-c1ccccc1)Nc1ccc(Br)cc1 | 27.2% |
| CC1(C)CC[C@]23CC[C@]4(C)[C@H](CC[C@@H]5[C@@]6(C)CCCN(CO)C(C)(C)[C@@H]6CC[C@]54C)[C@H]2[C@H]1OC3 | 88.7% |
| COc1ccc(CCN2C(=O)CSC2=S)cc1 | 77.6% |
| CCn1c(SCC(=O)Nc2cccc(C(=O)/C=C/c3ccc(C)cc3)c2)nc2ccccc2c1=O | 75.4% |
| O=C1[C@@H]2Cc3c([nH]c4ccccc34)[C@H](c3c(Cl)cccc3Cl)N2C(=O)CN1C1CCN(CC2CCCCC2)CC1 | 73.6% |
